Reference: PubChem BioAssay AID624348 (National Center for Advancing Translational Sciences (NCATS), 2012)
The source made the active and inactive calls.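 How the source made its calls: active means concentration cutting cell viability by half at or below 20 µM after three days; inconclusive means half-viability concentration between 20 and 30 µM; inactive means half-viability concentration of 30 µM or more.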

Experiment: qHTS for Inducers of the Endoplasmic Reticulum Stress Response (ERSR) in Human Glioma: Hit Validation in Cytotoxic Counterscreen
Conditions: U87-MG glioma viability, CellTiter-Glo ATP luminescence, 72 h
From the text: Primary protein unfolding takes place for many diseases, including diabetes and hypoxia, , and triggers a reaction in the cells called ER stress response (ERSR). ). ERSR is designed as a repair mechanism, but ultimately leads to cell death via apoptosis if conditions triggering protein unfolding persist (1). The molecular clue to ERSR activation is the enhancement of the expression of key molecular chaperones, including the glucose regulated protein (GRP) 78. GRP78 is the main sensor for protein folding and the main actuator of the ERSR. In a collaboration between the Southern Research Institute and the NIH Chemical Genomics Center, a cell based screen was developed that reliably uses GRP78 as a sensor to identify small molecules as inducers of ERSR. In resting conditions, GRP78 binds proteins and acts as a natural repressor. Once unfolded proteins are present in the ER, GRP78 releases some of the repressors and binds to the unfolded proteins. The release of the repressors executes the ERSR program. Using a human glioma cell line in a miniaturized, luminescent format, a high-throughput screen was developed to identify actuators of the ERSR. This assay validates the hits identified in the primary screen in this cytotoxic counterscreen. Activity is undesirable in this assay. NIH Chemical Genomics Center [NCGC] NIH Molecular Libraries Probe Centers Network [MLPCN] MLPCN Grant: DA031669 Assay Submitter (PI): Maurizio Grimaldi, Southern Research Institute (1) Soboloff, J. and S. A. Berger (2002). "Sustained ER Ca2+ depletion suppresses protein synthesis and induces activation-enhanced cell death in mast cells." J Biol Chem 277(16): 13812-20.
Wild type U87-MG are dispensed at density 1000 cells/well into Greiner white solid bottom 1536-well assay plates. […] The plates are incubated at room temperature for 10 minutes and read in a ViewLux high-throughput CCD imager (PerkinElmer), wherein end-point measurements of luminescence through the quantitation of the ATP content, an indicator of metabolically active cells, are acquired.

Compound | outcome
Cc1ccc(-c2cc(NC(=O)C(C)Oc3ccc(C)c(C)c3)on2)cc1 (stereo not drawn) | inactive
CC(=O)N1CCOc2cc(S(=O)(=O)Nc3c(C)cccc3C(C)C)c(Cl)cc21 | inactive
CC(C)Cc1nn2c(=O)cc(COC(=O)CNC(=O)c3ccc(C(C)(C)C)cc3)nc2s1 | inactive
